Source: PubChem BioAssay (NCATS)
Inconclusive results are not listed. Calls of active or inactive are those of the source. Calls follow the shape of the dose curve; as a rule, active = well fitted inhibition curve with a large enough effect; inconclusive = small, poorly fitted or top-dose-only effect; inactive = flat fitted curve, though single readings scatter. Where a SMILES comes first, the peptide text is derived from it. [ ]: non-standard residue; d: D form. 2Abz = Nc1ccccc1C(=O)O

Key:
Experiment in all cases: Cytotoxic Profiling of Annotated Libraries Using Quantitative High-Throughput Screening (AID 1296008); also: nearly all actives have a fitted effect of over 60% in size
Settings in all cases: Five cell lines viability, CellTiter-Glo ATP luminescence, 48-72 h; max response: hits give low values
[1] = system: CRL-7250
Summary of the method: (§1)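 Cytotoxicity was measured as CellTiter-Glo ATP luminescence, read after 10 min at room temperature. Compound treatment of the cells lasted 48 or 72 hr at 37 degrees Celsius in a qHTS format.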

[2] = system: HEK293
Summary of the method: as §1

[3] = system: HaCat
Summary of the method: as §1

[4] = system: KB-3-1
Summary of the method: as §1

[5] = system: NIH3T3
Summary of the method: as §1

Measured: max response
% is scaled to controls: 0 for no effect and ±100 for the full control effect.

O=C(/C=C/c1ccc(O)cc1)OCC1=CC2OC(=O)C3=CO[C@@H](O[C@@H]4O[C@H](CO)[C@@H](O)[C@H](O)[C@H]4O)[C@H]1[C@@H]32 (stereo not given in full)
inactive: [1] -2.07% | [2] | [3] | [4] | [5] -2.28%

CCOc1ccc(C(Nc2ccccn2)c2ccc3ccc(C)nc3c2O)cc1C (stereo not given)
inactive: [1] | [2] | [3] | [4] -0.87% | [5] -16.7%

O=C(NCC(=O)N1CC[C@H](NC2CCC(O)(c3ccc(-c4ncccn4)cn3)CC2)C1)c1cccc(C(F)(F)F)c1 (stereo not given in full)
inactive: [1] -2.44% | [2] | [3] | [4] | [5] 3.11%

C=CC(C)(O)CC/C=C(\C)C(=O)OCC1OC(OC2CCC3(C)C(CCC4(C)C3CC=C3C5CC(C)(C)C(O)CC5(C(=O)O)CCC34C)C2(C)C)C(O)C(OC2OC(CO)C(O)C(OC3OC(CO)C(O)C(OC4OC(COC5OC(CO)C(O)C(O)C5O)C(O)C(O)C4O)C3O)C2O)C1O (stereo not given)
inactive: [1] -1.92% | [2] | [3] 2.14% | [4] | [5]

O=C(O)C[C@H]1CCC(=O)[C@@H]1C/C=C\CCOC1OC(CO)C(O)C(O)C1O (stereo not given in full)
inactive: [1] -7.42% | [2] | [3] | [4] 1.25% | [5]

COc1ccc2cc(OCC3(C(=O)O)CN(C(=O)c4ccc(F)cc4)C3)ccc2c1
inactive: [1] | [2] | [3] | [4] 1.45% | [5]

C=Cc1cc(O)cc2nc(-c3ccc(O)c(F)c3)oc12
inactive: [1] -4.59% | [2] | [3] -8.75% | [4] | [5]

O=C(/C=C/c1ccc(O)c(O)c1)OCc1ccccc1O[C@@H]1O[C@H](CO)[C@@H](O)[C@H](O)[C@H]1O
inactive: [1] -1.33% | [2] | [3] 1.88% | [4] 0.279% | [5] -4.16%

C=C1CC/C=C(/CO)C(=O)C[C@@H]2[C@@H]1CC2(C)C
inactive: [1] | [2] | [3] | [4] 2.82% | [5] 0.52%

CCOc1nc2cccc(C(=O)O)c2n1Cc1ccc(-c2ccccc2-c2noc(=O)[nH]2)cc1
inactive: [1] 4.39% | [2] | [3] | [4] | [5] -8.35%

CC(C)(C)NCc1cc(Nc2ccnc3cc(Cl)ccc23)c2c(c1O)CCCC2
inactive: [1] 1.77% | [2] | [3] -6.14% | [4] 7.98% | [5]

COC1CC(OC2CCC3(C)C(=CCC4C3CCC3(C)C(C(C)O)CCC43O)C2)OC(C)C1OC1OC(C)C(OC2OC(COC3OC(COC4OC(CO)C(O)C(O)C4O)C(O)C(O)C3O)C(O)C(O)C2O)C(OC)C1O (stereo not given)
inactive: [1] -10.5% | [2] | [3] -1.65% | [4] | [5]

O=C(O)CCc1cccc(O[C@@H]2O[C@H](CO)[C@@H](O)[C@H](O)[C@H]2O)c1O
inactive: all assays above

CC1CCC2C(C(=O)O)=CC3CC(C)(C)CC132 (stereo not given)
inactive: [1] 3.63% | [2] | [3] -7.87% | [4] 3% | [5]

Cn1ccnc1CCOC(c1cc2nccc(C(=O)O)c2[nH]1)c1ccccc1Cl (stereo not given)
inactive: [1] | [2] | [3] | [4] 2.27% | [5] 4.24%

Oc1ccc([C@H]2COc3cc(O)ccc3C2)cc1
inactive: [1] | [2] | [3] | [4] 0.946% | [5] 3.41%

COC1=Cc2c(nc3n(c2=O)C(C)C(=O)NC3(O)C(C)C)OC=C1 (stereo not given)
inactive: [1] | [2] | [3] 4.53% | [4] 6.94% | [5] 2.45%

CCC(C)(O)C(O)C(=O)OCc1ccc(O[C@@H]2O[C@H](CO)[C@@H](O)[C@H](O)[C@H]2O)cc1 (stereo not given in full)
inactive: [1] -2.71% | [2] | [3] -0.484% | [4] | [5] -0.787%

CC1=C2C=C(CO)C(CO)CCC2(C)CCC1=O (stereo not given)
inactive: [1] -3.34% | [2] | [3] | [4] | [5] -1.32%

COc1cc(C2Oc3c(OC)cc(/C=C/C(=O)OC[C@H]4O[C@@H](OC(C)(C)C(=O)O)[C@H](O)[C@@H](O)[C@@H]4O)cc3C2CO)ccc1O (stereo not given in full)
inactive: [1] | [2] | [3] | [4] 0.492% | [5] 1.11%

CC1(O)CCC2C(C(=O)O)=COC(OC3OC(CO)C(O)C(O)C3OC(=O)/C=C/c3ccc(O)cc3)C21 (stereo not given)
inactive: [1] | [2] | [3] | [4] 8.2% | [5]

O=C(NN1CCCCC1)c1nn(-c2ccc(Cl)cc2Cl)c(-c2ccc(C#Cc3ccc(C(F)(F)F)cc3)s2)c1CNS(=O)(=O)N1CCCC1
inactive: [1] -7.83% | [2] | [3] | [4] 4.58% | [5]

CC(=O)N(O)CCCCCN1C(=O)CCC1=O
inactive: [1] | [2] | [3] | [4] 2.57% | [5]

C=CC1(C)CC(OC(=O)C(=C)C(O)COC(C)=O)C(C(=C)C(=O)OC)C(O)C1C(=C)CO (stereo not given)
inactive: [1] | [2] | [3] -1.47% | [4] 1.8% | [5] 0.638%

COc1cc(C2Oc3c(OC)cc(CCCO[C@@H]4O[C@H](CO)[C@@H](O)[C@H](O)[C@H]4O)cc3C2CO)ccc1O (stereo not given in full)
inactive: [1] -0.0218% | [2] | [3] | [4] 1.37% | [5] 3.22%

C[C@@H]1O[C@@H](O[C@H]2[C@H](OC(=O)[C@]34CCC(C)(C)C[C@H]3C3=CCC5[C@@]6(C)C[C@H](O)[C@H](O[C@@H]7O[C@H](CO)[C@@H](O[C@@H]8O[C@H](CO)[C@@H](O)[C@H](O)[C@H]8O)[C@H](O)[C@H]7O)[C@@](C)(CO)C6[C@H](O)C[C@@]5(C)[C@]3(C)C[C@H]4O)OC[C@H](O)[C@@H]2O)[C@H](O)[C@H](O)[C@H]1O[C@@H]1OC[C@@H](O)[C@H](O[C@@H]2OC[C@](O)(CO)[C@H]2O)[C@H]1O (stereo not given in full)
inactive: [1] 4.17% | [2] | [3] | [4] | [5] 4.2%

C[C@]12CCC[C@](C)(C(=O)O)C1CCC13C=C(CO)C(CCC12)C3 (stereo not given in full)
inactive: [1] -11% | [2] | [3] | [4] 2.91% | [5]

CCC(C)C1NC(=O)C2CCCN2C(=O)C(C(C)C)NC(=O)c2ccccc2NC(=O)C(Cc2ccc(O)cc2)NC(=O)C(C)NC(=O)C(C(C)O)NC1=O (stereo not given) (cyclo([2Abz]VPITAY); configuration not given here)
inactive: [1] -3.19% | [2] | [3] | [4] | [5]

CC1=CCC2C(C)(CO)CCCC2(CO)C1CO (stereo not given)
inactive: [1] | [2] | [3] -5.9% | [4] | [5]

CC(=O)N[C@H]1[C@H](O[C@H]2CC[C@@]3(C)C(CC[C@]4(C)C3CC=C3C5CC(C)(C)CC[C@]5(C(=O)O)[C@H](O[C@@H]5O[C@H](CO)[C@@H](O)[C@H](O)[C@H]5O)C[C@]34C)C2(C)C)O[C@H](CO[C@@H]2OC[C@H](O)[C@H](O)[C@H]2O[C@@H]2OC[C@@H](O)[C@H](O)[C@H]2O)[C@@H](O)[C@@H]1O (stereo not given in full)
inactive: [1] | [2] | [3] -15.2% | [4] 2.21% | [5] -4.54%

C=C1CCC2[C@@](C)(C=O)CCC[C@]2(C)[C@H]1CC/C(C)=C/CO (stereo not given in full)
inactive: [1] | [2] | [3] 3.6% | [4] 7.89% | [5] 1.05%

Cc1coc2c1CC1OC1(C)CCC1OC1(C)C2 (stereo not given)
inactive: [1] 4.59% | [2] | [3] 3.75% | [4] 8.78% | [5]

CC1(C)C(=O)C(C)(C)c2cc(C(=O)Nc3ccc(C(=O)O)cc3)ccc21
inactive: [1] 2.14% | [2] | [3] -8.59% | [4] | [5]

CN1C(=O)c2ccccc2-n2c(nc3ccccc3c2=O)/C1=C/c1ccccc1
inactive: [1] | [2] | [3] -6.39% | [4] | [5] 3.9%

C=CC(C)(CC/C=C(\C)CC/C=C(\C)CC(O)/C=C(\C)C(=O)O)O[C@@H]1O[C@H](CO)[C@@H](O)[C@H](O)[C@H]1O[C@@H]1O[C@H](CO)[C@@H](O)[C@H](O)[C@H]1O (stereo not given in full)
inactive: [1] | [2] | [3] | [4] 5.27% | [5]

CCCn1cnc2c(NCc3ccccc3)nc(N[C@H](CC)CO)nc21
inactive: [1] -7.86% | [2] | [3] 0.198% | [4] | [5]

CN1CC[C@@H](NC(=O)Nc2ccc(C#N)cc2)C[C@@H]1c1nc2ccccc2[nH]1
inactive: [1] -0.913% | [2] | [3] | [4] -8.77% | [5] 4.24%

O=C(/C=C/c1ccc(O)cc1)O[C@H]1[C@@H]2C=CO[C@@H](O[C@@H]3O[C@H](CO)[C@@H](O)[C@H](O)[C@H]3O)[C@@H]2[C@@]2(CO)O[C@@H]12
inactive: [1] -3.08% | [2] | [3] 1.73% | [4] | [5] 0.736%

C=C(C(=O)O)[C@@H]1CC=C2CCC[C@H](C)[C@@]2(C)C1
inactive: [1] -11.2% | [2] | [3] | [4] 4.53% | [5]

COc1ccc(C(=O)O[C@H]2CC(C)=CC[C@@]3(C)[C@@H](OC(C)=O)C[C@@](O)(C(C)C)[C@H]23)cc1
inactive: [1] -4.18% | [2] | [3] | [4] 7.38% | [5]

O=c1ccn([C@@H]2O[C@H](CO)[C@@H](O)[C@H]2O)c(=O)[nH]1
inactive: [1] -8.67% | [2] | [3] 3.94% | [4] 0.253% | [5]
